The list is not random: actives were taken first. Their share in the collection is about 3.1%.
Peg3 prom inh: Peg3 promoter activity inhibition; HeLa PEG-Prom luciferase reporter, luminescence, overnight; inhibition, % at 20 µM; 1.7% of 360,000 active; AID 588405;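 active means inhibition of at least 50% at 20 µM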
HIF-2a inh: blocks HIF-2a reporter activity; 786-0 RCC cells HIF-2a reporter, luciferase luminescence, overnight; inhibition, % at 18.8 µM; 0.72% of 360,000 active; AID 624352;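 active means inhibition of the luminescence signal of 40% or more relative to plate controls, in a single-dose primary screen at 18.75 µM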
C8 TRAIL sens: caspase-8 TRAIL sensitization | AID 624354 | 1% of 360,000 active | inhibition (viability loss, TRAIL sensitization), % at 10 µM | NB7+C8 cells + TRAIL, ATPlite viability luminescence;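 active means compounds causing at least 50% loss of cell viability in the single-dose screen, relative to plate controls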
KKLEB tox: reduces viability of KKLEB cystic fibrosis airway cells | KKLEB CF airway cells viability, ATPlite luminescence, overnight; hits give low values; cells stimulated with P. aeruginosa culture filtrate | activity change (cytotoxicity), % at 5 µM | 0.36% of 360,000 active;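 active means corrected activity change at or below -50% at 5 µM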
CF NFkB inh: cystic fibrosis NF-kB activation inhibition | KKLEB NF-kB-GFP reporter, PAF-induced, GFP fluorescence overnight | inhibition, % at 5 µM | 0.86% of 360,000 active | AID 588850;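 active means at least 50% inhibition at 5 µM, scaled per plate between neutral and stimulator controls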;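 further: PAF is a Pseudomonas aeruginosa culture filtrate used as stimulus; plate controls were PAF-stimulated DMSO wells for no effect and unstimulated DMSO wells for full effect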
PPC-1+TRAIL kill: kills PPC-1 cancer cells in the presence of TRAIL; cell killing (% activity), % at 4 µM or 5 µM; 0.41% of 220,000 active; PPC-1 cells + TRAIL, ATPLite viability luminescence;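 active means cell killing above 50% in the first pass at 4 µM, then a duplicate retest at 5 µM averaging 50% or more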;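 further: plate controls were cells with TRAIL plus DMSO for no effect and medium-only wells lacking cells for full effect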
* = called active by the depositor; · = no result shown.

SMILES | Peg3 prom inh | HIF-2a inh | C8 TRAIL sens | KKLEB tox | CF NFkB inh | PPC-1+TRAIL kill
CN(CC(=O)Nc1cccc(F)c1)C(=O)C1CCC(C(=O)N(C)CC(=O)Nc2cccc(F)c2)CC1 (stereo not drawn) | 17 | 14 | 7 | 0 | 5 | ·
O=C(CCN1C(=O)/C(=C/c2ccccc2Cl)SC1=S)NC1CCCC1 | 36 | 17 | 15 | 4 | 15 | ·
COC(=O)c1ccccc1NC(=O)c1ccc(-c2ccccc2F)o1 | -58 | -111 | 10 | -67* | 59* | 9
C[C@H]1C[C@@H]2[C@H]([C@@H](O)C[C@@]3(C)[C@H]2CC[C@]3(O)C(=O)CO)[C@@]2(C)C=CC(=O)C=C12 | -9 | 17 | 3 | 20 | 74* | 29
CCc1ccc(-c2nc(NC(=S)NC(=O)c3cccs3)sc2C)cc1 | -3 | 11 | -34 | 10 | -9 | 5
COc1ccc(N/N=C(\C#N)C(=N)N2CCCCC2)cc1 | -212 | -222 | 27 | -8 | 12 | 16
COc1ccc(Cc2c(-c3ccccc3)nc3c4ccccc4ccn23)c(C)c1 | -63 | -123 | 4 | -6 | -1 | ·
Cc1c(Cl)cccc1Nc1nc(N)nc(CSCCO)n1 | 0 | 3 | -13 | 2 | -5 | -22
CCN(CC)CCCNC(=O)c1ccc(S(=O)(=O)Nc2ccc(C)c(C)c2)cc1 | -8 | 16 | 12 | 2 | 2 | ·
CC(NC(=O)CCc1nc2cc(S(=O)(=O)N3CCOCC3)ccc2n1C)c1ccc(S(N)(=O)=O)cc1 (stereo not drawn) | 5 | 7 | 0 | 15 | 0 | ·
Cc1ccc(NC(=O)CNC2CCCCC2)cc1Cl | -38 | -51 | 15 | 0 | 6 | ·
CC(=O)N/C(=N\c1nc(C)cc(C)n1)Nc1ccc2ccccc2c1 | -64 | -77 | 24 | -5 | -34 | ·
CN1CCN(C(c2ccc(Br)cc2)c2cc(Cl)c3cccnc3c2O)CC1 (stereo not drawn) | 41 | 50* | 20 | -9 | 41 | ·
CCc1nc2ccc(C(=O)Nc3cc(-c4ccccc4)ccc3OC)cn2c1N(C)CCC(C)C | 24 | 4 | 15 | 8 | 5 | ·
O=C(CCl)N1c2ccccc2SCC1c1ccccc1 (stereo not drawn) | 68* | 27 | 83* | 10 | 9 | ·
NC(CCc1ccccc1)c1csc(Nc2ccc(C(F)(F)F)cn2)n1 (stereo not drawn) | 110* | 15 | 14 | -12 | 18 | ·
CC(C)(C)C(=O)NCc1ccc(C(=O)CSc2nnc(-c3ccncc3)n2C2CC2)s1 | 5 | 7 | 0 | -10 | -4 | ·
CC(C)c1ccc(/C=C2\SC(=O)N(CC(=O)NC3C=CS(=O)(=O)C3)C2=O)cc1 (stereo not drawn) | -18 | -67 | 54* | 12 | -11 | ·
C=CCNC(=O)CSc1nnc(-c2cccs2)o1 | -1 | -1 | -31 | -3 | 2 | 0
COc1cc(C(O)c2nc(-c3cccc(C#N)c3)cs2)ccc1F (stereo not drawn) | 13 | -11 | 0 | -5 | -24 | ·
COc1ccc(-c2nn(-c3ccccc3)cc2/C=N/N2C(=O)CSC2=S)cc1 | 57* | 43* | 69* | -21 | 19 | -12
Nc1ccc(C(=O)Nc2nc3ccccc3s2)cc1 | -274 | -172 | 50* | 2 | -43 | 59*
Cc1cc(O)c2c(c1)CC1C3CCC4CC(=O)CCC4(C)C3CC(=O)C21C (stereo not drawn) | 20 | 4 | -4 | -12 | 18 | ·
O=C(/C=C/c1cccc(F)c1)N1CCc2ccccc21 | -263 | -220 | 64* | -18 | -3 | 43
Cc1cc(Cl)ccc1NC(=S)NCCC(c1ccccc1)c1ccccc1 | 68* | 17 | 4 | -7 | 2 | 4
SMILES | Peg3 prom inh | HIF-2a inh | C8 TRAIL sens | KKLEB tox | CF NFkB inh | PPC-1+TRAIL kill
Cc1ccc(NC(=O)CCl)c(C)c1 | 6 | 6 | -10 | 3 | -24 | 3
Cc1ccc(C(C(=O)NCc2ccccc2)N(Cc2ccco2)C(=O)c2snc(C(N)=O)c2N)o1 (stereo not drawn) | 52* | 16 | 18 | -6 | 22 | ·
COc1ccccc1-c1cc(C(F)(F)F)nc(N2CCCC2)n1 | 18 | 0 | -8 | 1 | 2 | 22
COc1ccc(NC(=O)C[C@H]2C(=O)N(c3ccc(OC)cc3)C[C@@H]2C)cc1 | -1 | 2 | -18 | 6 | 5 | ·
CC1(C)CC(=O)C=C(c2ccc(-c3ccc4[nH]ccc4c3)cc2)C1=O | -200 | -247 | 70* | -32 | 4 | ·
O=C(NC1CCCCC1)C(c1ccc(F)cc1)N(CCc1ccccc1)C(=O)CN1C(=O)c2ccccc2S1(=O)=O (stereo not drawn) | 79* | 0 | 22 | -20 | 19 | 8
N#C/C(=C\C=C\c1ccccc1)C(=O)NCc1ccco1 | 53* | -2 | 3 | -2 | -18 | -11
C[C@@H]1CN([C@@H](C)CO)C(=O)Cc2cc(NC(=O)Nc3ccc(C(F)(F)F)cc3)ccc2O[C@@H]1CN(C)S(=O)(=O)c1ccc(Cl)cc1 | 60* | -15 | 22 | -5 | 26 | ·

Assay outcomes as filed in PubChem.
